PubChem BioAssay (Tox21)
Inconclusive results are not listed. Calls of active or inactive are those of the source. Unless noted, calls come from the whole dose curve; as a rule, active = well fitted curve in the direction sought with a large enough effect in the repeat runs; inconclusive = weak or mixed curves; inactive = no such curve, though single readings can be large; an effect the other way counts as inactive or inconclusive.

Key:
[1] = qHTS assay to identify small molecule agonists of the vitamin D receptor (VDR) signaling pathway - cell viability counter screen (AID 743224); note: series mostly up to about 63 µM; % is set by controls: 0 for no effect and ±100 for the full control effect; nearly all actives have a fitted effect of over 50% in size
Outline: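 VDR-bla cells, 4 h after plating, exposed to compounds for 16 h at 37C; viability then read in the same wells as CellTiter-Glo luminescence after 30 min at room temperature, following the bla FRET read.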

[2] = qHTS assay to identify small molecule antagonists of the vitamin D receptor (VDR) signaling pathway - cell viability counter screen (AID 743225); note: % is set by controls: 0 for no effect and ±100 for the full control effect; nearly all actives have a fitted effect of over 50% in size
Outline: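 VDR-UAS-bla HEK 293T cells were plated and incubated 4 h at 37C, then dosed with compound plus 3 nM (final) 1-alpha,25-dihydroxyvitamin D3 for 16 h. After the 2 h beta-lactamase read, viability in the same wells was read as CellTiter-Glo luminescence after 30 min at room temperature.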

[3] = qHTS assay to identify small molecule agonists of the NFkB signaling pathway (AID 1159509; active = well fitted curve in the direction sought with a large enough effect in the signal ratio in the repeat runs, not every such curve was filed as active; the % refers to the signal ratio; note: series mostly up to about 61 µM; % is set by controls: 0 for no effect and ±100 for the full control effect)
Outline: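 NFkB-bla ME-180 cells carry a beta-lactamase reporter under an NF-kB response element. They were plated overnight, then exposed to compounds for 5 h at 37 C. Read-out is LiveBLAzer FRET after 1.5 hr at room temperature (405 nm excitation; 460/530 nm emission).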

[4] = qHTS assay to identify small molecule agonists of the NFkB signaling pathway - cell viability counter screen (AID 1159515; calls by dose curve; note: series mostly up to about 61 µM; % is set by controls: 0 for no effect and ±100 for the full control effect; nearly all actives have a fitted effect of over 55% in size)
Outline: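 NFkB-bla ME-180 cells, 2,000/well, plated overnight at 37 C; compound added for 5 hr at 37 C. Viability read in the same wells as the bla reporter, by CellTiter-Glo luminescence after 30 min at room temperature.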

[5] = qHTS assay to identify small molecule agonists of the endoplasmic reticulum stress response signaling pathway (AID 1159516; active = well fitted activation curve with a large enough effect in the signal ratio in the repeat runs, not every such curve was filed as active; the % refers to the signal ratio; note: % is set by controls: 0 for no effect and ±100 for the full control effect)
Outline: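 CellSensor ESRE-bla HeLa cells, 1,500 per well, plated overnight, then exposed to compounds for 5 hr at 37 C. Beta-lactamase reporter read with LiveBLAzer B/G FRET substrate after 2 hr at room temperature, 405 nm excitation, 460 and 530 nm emission.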

[6] = qHTS assay to identify small molecule agonists of the endoplasmic reticulum stress response signaling pathway - cell viability counter screen (AID 1159517; calls by dose curve;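 note: HeLa cells carrying an ER stress response element beta-lactamase reporter; series mostly up to about 61 µM; % is set by controls: 0 for no effect and ±100 for the full control effect; nearly all actives have a fitted effect of over 50% in size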)
Outline: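 HeLa cells carrying an ESRE-driven beta-lactamase reporter receive compound for 5 hr at 37 C. Cell viability is then gauged with CellTiter-Glo by luminescence, 30 min at room temperature.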

[7] = qHTS assay to identify small molecule antagonists of the retinoid-related orphan receptor gamma (ROR-gamma) signaling pathway - cell viability counter screen (AID 1159520); note: % is set by controls: 0 for no effect and ±100 for the full control effect; nearly all actives have a fitted effect of over 50% in size
Outline: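 Cytotoxicity was read from cellular ATP (CellTiter-Glo luminescence) after 16 hr at 37 C with 1 uM doxycycline induction. The inducer was added 2 hr after compound transfer to Tet-on ROR gamma CHO cells.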

[8] = target: Nuclear receptor ROR-gamma (Homo sapiens) (UniProt P51449); assay: qHTS assay to identify small molecule antagonists of the retinoid-related orphan receptor gamma (ROR-gamma) signaling pathway (AID 1159521; note: nearly all actives have a fitted effect of over 50% in size; note: potency is the fitted concentration of half-maximal effect;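 for activity change, negative = inhibition: CHO cells with doxycycline inducible ROR-gamma driving an RORE luciferase reporter; top concentration of the series differs between compounds; % is set by controls: 0 for no effect and ±100 for the full control effect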)
Outline: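 Tet-on ROR-gamma CHO cells with ROR response element-luciferase reporter; compounds added 2 hr before 1 uM doxycycline induction, then 16 hr at 37 C. Antagonism scored as decreased ONE-Glo luminescence.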

[9] = qHTS assay to identify small molecule agonists of the AP-1 signaling pathway - cell viability counter screen (AID 1159525; calls by dose curve; note: nearly all actives have a fitted effect of over 55% in size)
Outline: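 Luminescent ATP readout (Cell Titer Glo, 30 min RT), normalised to DMSO and tetra n-octyl ammonium bromide controls. Cells were ME-180 AP-1-bla in 0.5% dialyzed FBS Opti-MEM, with a 5 h, 37 °C compound exposure.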

[10] = qHTS assay to identify small molecule agonists of the AP-1 signaling pathway (AID 1159526; calls by dose curve; note: % is set by controls: 0 for no effect and ±100 for the full control effect)

CCC(=O)O[C@]1(C(=O)SCF)[C@H](C)C[C@H]2[C@@H]3C[C@H](F)C4=CC(=O)C=C[C@]4(C)[C@@]3(F)[C@@H](O)C[C@@]21C
inactive: Potency [1] | Potency [2] | outcome [3] | outcome [4] | outcome [5] | outcome [6] | Potency [7] | Potency [8] | outcome [9]

CC(C)NC[C@@H](O)COc1cccc2ccccc12
inactive: Potency [1] | Potency [2] | outcome [3] | outcome [4] | outcome [5] | outcome [6] | Potency [7] | Potency [8] | outcome [9]

Cc1c(C(=O)NCCO)[n+](=O)c2ccccc2n1[O-]
inactive: Potency [1] | Potency [2] | outcome [3] | outcome [4] | outcome [5] | outcome [6] | Potency [7] | Potency [8] | outcome [9]

CC1(C)O[C@@H]2C[C@H]3[C@@H]4CCC5=CC(=O)CC[C@]5(C)[C@@]4(F)[C@@H](O)C[C@]3(C)[C@]2(C(=O)CCl)O1
active: Potency [8] 13.3 µM
inactive: Potency [1] | outcome [3] | outcome [4] | outcome [5] | outcome [6] | Potency [7] | outcome [9]

CNCCC(Oc1ccccc1OC)c1ccccc1 (stereo unspecified)
inactive: Potency [1] | Potency [2] | outcome [3] | outcome [4] | outcome [5] | outcome [6] | Potency [7] | Potency [8] | outcome [9]

CCOc1ccccc1N
active: Potency [8] 54.1 µM
inactive: Potency [1] | Potency [2] | outcome [3] | outcome [4] | outcome [5] | outcome [6] | Potency [7] | outcome [9]

CCCCNc1ccc(C(=O)OCCN(CC)CC)cc1
inactive: Potency [1] | Potency [2] | outcome [3] | outcome [4] | outcome [5] | outcome [6] | Potency [7] | Potency [8] | outcome [9]

Cc1c(-c2ccccc2)oc2c(C(=O)OCCN3CCCCC3)cccc2c1=O
inactive: Potency [1] | outcome [3] | outcome [4] | outcome [5] | outcome [6] | Potency [7] | Potency [8] | outcome [9]

CC(=O)Oc1cc(C(C)C)c(OCCN(C)C)cc1C
inactive: Potency [1] | Potency [2] | outcome [3] | outcome [4] | outcome [5] | outcome [6] | Potency [7] | Potency [8] | outcome [9]

O=C1Nc2ccc([N+](=O)[O-])cc2C1=O
inactive: Potency [1] | outcome [3] | outcome [4] | outcome [5] | outcome [6] | Potency [7] | Potency [8] | outcome [9]

CN1CCN(C2=Nc3cc(F)ccc3Cc3ccccc32)CC1
inactive: Potency [1] | outcome [3] | outcome [4] | outcome [5] | outcome [6] | Potency [7] | Potency [8] | outcome [9]

CCCS(=O)c1ccc2nc(NC(=O)OC)[nH]c2c1 (stereo unspecified)
inactive: Potency [1] | Potency [2] | outcome [3] | outcome [4] | outcome [5] | outcome [6] | Potency [7] | Potency [8] | Potency [10]

CO[C@@]1(NC(=O)CSCC#N)C(=O)N2C(C(=O)O)=C(CSc3nnnn3C)CS[C@@H]21
inactive: Potency [1] | Potency [2] | outcome [3] | outcome [4] | outcome [5] | outcome [6] | Potency [7] | Potency [8] | Potency [10]

C=CCCC=C
inactive: Potency [2] | outcome [3] | outcome [4] | outcome [5] | outcome [6] | Potency [7] | Potency [8] | outcome [9]

C=CC1CO1 (stereo unspecified)
inactive: Potency [1] | Potency [2] | outcome [3] | outcome [4] | outcome [5] | outcome [6] | Potency [7] | Potency [8] | Potency [10]

CCCCNC(=S)NCCCC
inactive: Potency [2] | outcome [3] | outcome [4] | outcome [5] | outcome [6] | Potency [7] | Potency [8] | outcome [9]

Nc1ccc2ccccc2c1S(=O)(=O)O
inactive: Potency [1] | Potency [2] | outcome [3] | outcome [4] | outcome [5] | outcome [6] | Potency [7] | Potency [8] | outcome [9]

CC(C)C(=O)OCC(C)(C)C(O)C(C)C (stereo unspecified)
inactive: Potency [1] | Potency [2] | outcome [3] | outcome [4] | outcome [5] | outcome [6] | Potency [7] | Potency [8] | Potency [10]

COC(=O)c1ccc2cc(C(=O)OC)ccc2c1
inactive: Potency [2] | outcome [3] | outcome [4] | outcome [5] | outcome [6] | activity, negative = cytotoxicity [7] -0.583% [at 19 µM] | activity change, negative = inhibition [8] 0.445% [at 19 µM] | viability change, negative = cytotoxic [9] 2.85% [at 15.8 µM]

OCC(CBr)(CBr)CBr
inactive: Potency [1] | Potency [2] | outcome [3] | outcome [4] | outcome [5] | outcome [6] | Potency [7] | Potency [8] | Potency [10]

O=C(O)C(=O)Cc1c[nH]c2ccccc12
inactive: Potency [1] | Potency [2] | outcome [3] | outcome [4] | outcome [5] | outcome [6] | Potency [7] | Potency [8] | outcome [9]

CC(C)C(=O)OC/C=C/c1ccccc1
inactive: Potency [1] | Potency [2] | outcome [3] | outcome [4] | outcome [5] | outcome [6] | Potency [7] | Potency [8] | Potency [10]

C[C@@H](N)C(=O)O
inactive: Potency [2] | outcome [3] | outcome [4] | outcome [5] | outcome [6] | Potency [7] | Potency [8] | outcome [9]

CC(C)OC(C)C
inactive: Potency [1] | Potency [2] | outcome [3] | outcome [4] | outcome [5] | outcome [6] | Potency [7] | Potency [8] | Potency [10]

C/C(=N\O)[C@@H](C)NCC(C)(C)CN[C@H](C)/C(C)=N/O
inactive: Potency [1] | Potency [2] | outcome [3] | outcome [4] | outcome [5] | outcome [6] | Potency [7] | Potency [8] | Potency [10]

CCCC1CCC(=O)O1 (stereo unspecified)
inactive: Potency [1] | Potency [2] | outcome [3] | outcome [4] | outcome [5] | outcome [6] | Potency [7] | Potency [8] | Potency [10]
